Data taken from the supplement of paper PMC6089552.
Hit rate of the full screen: of about 3,200 compounds, about 300 (9.4%) showed activity. Many of the other results were omitted from the sample, so actives are more common in it than they were.

System: A673/TR/shEF
Assay: cell viability (LOESS-normalised, relative to median of negative controls) (log2 ratio); higher = more viable cells (less compound effect), active = hit call of the paper (over 3 MAD below the median)
Conditions: treatment time: 72 h
Summary of the method: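 Doxycycline, present or absent from 24 h before compounds, was used to induce EWS-FLI1 shRNA knockdown in A673/TR/shEF Ewing sarcoma cells at 1,500 per well in 384-well plates. Cells then received library compounds at two or more concentrations, or DMSO controls, for three days. Viability was measured by CellTiter-Glo luminescence on an Envision reader, and per-plate LOESS correction, division by the negative-control median and log2 transformation followed.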

[1] = 0.25 µM, library screen: screen1, EWS-FLI1 expression: high (no doxycycline)
[2] = 0.25 µM, library screen: screen1, EWS-FLI1 expression: low (doxycycline-induced shRNA knockdown)
[3] = 2.5 µM, library screen: screen1, EWS-FLI1 expression: high (no doxycycline)
[4] = 2.5 µM, library screen: screen1, EWS-FLI1 expression: low (doxycycline-induced shRNA knockdown)

Measured: cell viability (log2)

COc1cccc(CN2CCN(Cc3ccccc3OC)CC2)c1
inactive: [1] 0.108 | [2] 0.0202 | [3] 0.149 | [4] -0.0141

COc1cc2c(cc1-c1cc3cc4ccoc4cc3oc1=O)OCO2
inactive: [1] 0.0215 | [2] -0.011 | [3] 0.0285 | [4] 0.107

CN1[C@H]2CC(OC(=O)C(CO)c3ccccc3)C[C@H]1[C@H]1O[C@H]12 (stereo not given in full)
inactive: 0.103 µM, library screen: screen3, EWS-FLI1 expression: high (no doxycycline) 0.0178 | 0.103 µM, library screen: screen3, EWS-FLI1 expression: low (doxycycline-induced shRNA knockdown) 0.0286 | [1] 0.0614 | [2] 0.0379 | 0.25 µM, library screen: screen2, EWS-FLI1 expression: high (no doxycycline) 0.0402 | 0.25 µM, library screen: screen2, EWS-FLI1 expression: low (doxycycline-induced shRNA knockdown) 0.0538 | 0.308 µM, library screen: screen3, EWS-FLI1 expression: high (no doxycycline) 0.0468 | 0.308 µM, library screen: screen3, EWS-FLI1 expression: low (doxycycline-induced shRNA knockdown) 0.0486 | 0.926 µM, library screen: screen3, EWS-FLI1 expression: high (no doxycycline) 0.057 | 0.926 µM, library screen: screen3, EWS-FLI1 expression: low (doxycycline-induced shRNA knockdown) 0.0457 | [3] 0.101 | [4] 0.113 | 2.5 µM, library screen: screen2, EWS-FLI1 expression: high (no doxycycline) 0.0967 | 2.5 µM, library screen: screen2, EWS-FLI1 expression: low (doxycycline-induced shRNA knockdown) 0.105 | 2.8 µM, library screen: screen3, EWS-FLI1 expression: high (no doxycycline) 0.00477 | 2.8 µM, library screen: screen3, EWS-FLI1 expression: low (doxycycline-induced shRNA knockdown) 0.0597 | 8.3 µM, library screen: screen3, EWS-FLI1 expression: high (no doxycycline) 0.0173 | 8.3 µM, library screen: screen3, EWS-FLI1 expression: low (doxycycline-induced shRNA knockdown) 0.0298 | 25 µM, library screen: screen3, EWS-FLI1 expression: high (no doxycycline) -0.0119 | 25 µM, library screen: screen3, EWS-FLI1 expression: low (doxycycline-induced shRNA knockdown) 0.114

CCNc1nc(Cl)nc(NCC)n1
inactive: [1] 0.0934 | [2] -0.0122 | [3] 0.0949 | [4] 0.0079

c1ccc2c(c1)sc1ccccc12
inactive: [1] 0.0739 | [2] 0.0613 | [3] 0.158 | [4] 0.198

CCOP(=S)(OCC)SCSP(=S)(OCC)OCC
inactive: [1] 0.0176 | [2] 0.0157 | [3] 0.0447 | [4] 0.0694
